# Measured values published in PubChem BioAssay AID1159580 (chemical genetic matrix, 2015).
# Screen size: about 5,500 compounds; about 2,000 (36%) were called active. Another 18% or so got no clear call; they are omitted. The list shows a part of the results. Unmarked numbers belong to inactive results. No stated cut-off is given here; in the data, active means normalized growth mostly below about 0.91 (no sharp cut-off); inconclusive means no clear call, values can overlap the other calls; inactive means mostly above about 0.92.
# Assay: chemical genetic growth profiling, strain panel (AID 1159580);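 further: tested at 20 µM; growth read once vehicle control cultures reached saturation at 30 °C; 1 = growth at the plate median or of vehicle wells; lower values mean less growth of the strain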
# Settings: growth OD
structure (smiles),measurement,setting,value
O=C(O)CCCCC1CCSS1 (configuration not stated),normalized growth,"S. cerevisiae deletion strains, locus YJR075W, strain HOC1, hits give low values",1
same,normalized growth,"S. cerevisiae deletion strains, locus YKL009W, strain mrt4, hits give low values",0.978
same,normalized growth,"S. cerevisiae deletion strains, locus YKL068W, hits give low values",1.01
same,normalized growth,"S. cerevisiae deletion strains, locus YKL085W, strain MDH1 (second series), hits give low values",0.996
same,normalized growth,"S. cerevisiae deletion strains, locus YKL085W, strain MDH1, hits give low values",0.996
same,normalized growth,"S. cerevisiae deletion strains, locus YKL160W, strain elf1, hits give low values",0.988
same,normalized growth,"S. cerevisiae deletion strains, locus YKL190W, strain CNB1, hits give low values",0.989
same,normalized growth,"S. cerevisiae deletion strains, locus YKR001C, strain vps1, hits give low values",0.954
same,normalized growth,"S. cerevisiae deletion strains, locus YKR026C, strain gcn3, hits give low values",0.965
same,normalized growth,"S. cerevisiae deletion strains, locus YKR091W, strain srl3, hits give low values",0.982
same,normalized growth,"S. cerevisiae deletion strains, locus YLL001W, strain dnm1, hits give low values",0.95
same,normalized growth,"S. cerevisiae deletion strains, locus YLL026W, hits give low values",0.946
same,normalized growth,"S. cerevisiae deletion strains, locus YLL041C, strain sdh2, hits give low values",0.976
same,normalized growth,"S. cerevisiae deletion strains, locus YLR027C, strain aat2, hits give low values",0.973
same,normalized growth,"S. cerevisiae deletion strains, locus YLR039C, strain RIC1, hits give low values",0.943
same,normalized growth,"S. cerevisiae deletion strains, locus YLR058C, strain SHM2, hits give low values",0.968
same,normalized growth,"S. cerevisiae deletion strains, locus YLR102C, strain apc9, hits give low values",0.984
same,normalized growth,"S. cerevisiae deletion strains, locus YLR113W, strain HOG1, hits give low values",0.961
same,normalized growth,"S. cerevisiae deletion strains, locus YLR221C, strain rsa3, hits give low values",0.963
same,normalized growth,"S. cerevisiae deletion strains, locus YLR258W, strain gsy2, hits give low values",0.933
same,normalized growth,"S. cerevisiae deletion strains, locus YLR262C, strain YPT6 (second series), hits give low values",0.839 (active)
same,normalized growth,"S. cerevisiae deletion strains, locus YLR262C, strain YPT6, hits give low values",0.969
same,normalized growth,"S. cerevisiae deletion strains, locus YLR268W, strain sec22, hits give low values",1.06
same,normalized growth,"S. cerevisiae deletion strains, locus YLR320W, strain mms22, hits give low values",0.98
same,normalized growth,"S. cerevisiae deletion strains, locus YLR330W, strain CHS5, hits give low values",0.966
same,normalized growth,"S. cerevisiae deletion strains, locus YLR342W, strain FKS1 (second series), hits give low values",0.945
same,normalized growth,"S. cerevisiae deletion strains, locus YLR342W, strain FKS1, hits give low values",0.979
same,normalized growth,"S. cerevisiae deletion strains, locus YLR357W, strain rsc2, hits give low values",0.901
same,normalized growth,"S. cerevisiae deletion strains, locus YLR370C, strain arc18, hits give low values",0.986
same,normalized growth,"S. cerevisiae deletion strains, locus YLR371W, strain rom2, hits give low values",0.973
same,normalized growth,"S. cerevisiae deletion strains, locus YLR384C, strain iki3, hits give low values",0.977
same,normalized growth,"S. cerevisiae deletion strains, locus YLR418C, strain cdc73, hits give low values",0.979
same,normalized growth,"S. cerevisiae deletion strains, locus YML016C, strain PPZ1, hits give low values",0.982
same,normalized growth,"S. cerevisiae deletion strains, locus YML032C, strain rad52, hits give low values",0.993
same,normalized growth,"S. cerevisiae deletion strains, locus YML120C, strain ndi1, hits give low values",0.937
same,normalized growth,"S. cerevisiae deletion strains, locus YML124C, strain tub3, hits give low values",0.98
same,normalized growth,"S. cerevisiae deletion strains, locus YMR058W, strain fet3, hits give low values",0.968
same,normalized growth,"S. cerevisiae deletion strains, locus YMR078C, strain ctf18, hits give low values",0.979
same,normalized growth,"S. cerevisiae deletion strains, locus YMR125W, strain sto1, hits give low values",0.981
same,normalized growth,"S. cerevisiae deletion strains, locus YMR129W, hits give low values",0.937
same,normalized growth,"S. cerevisiae deletion strains, locus YMR205C, strain PFK2, hits give low values",0.921
same,normalized growth,"S. cerevisiae deletion strains, locus YMR223W, strain ubp8, hits give low values",0.948
same,normalized growth,"S. cerevisiae deletion strains, locus YMR231W, strain pep5, hits give low values",0.955
same,normalized growth,"S. cerevisiae deletion strains, locus YMR263W, strain SAP30, hits give low values",0.981
same,normalized growth,"S. cerevisiae deletion strains, locus YMR307W, strain GAS1, hits give low values",1.02
same,normalized growth,"S. cerevisiae deletion strains, locus YNL067W, strain RPL9B, hits give low values",1.01
same,normalized growth,"S. cerevisiae deletion strains, locus YNL071W, strain lat1, hits give low values",0.973
same,normalized growth,"S. cerevisiae deletion strains, locus YNL128W, strain TEP1, hits give low values",0.962
same,normalized growth,"S. cerevisiae deletion strains, locus YNL153C, strain GIM3, hits give low values",1
same,normalized growth,"S. cerevisiae deletion strains, locus YNL183C, strain NPR1, hits give low values",0.842
same,normalized growth,"S. cerevisiae deletion strains, locus YNL209W, strain ssb2, hits give low values",0.986
same,normalized growth,"S. cerevisiae deletion strains, locus YNL233W, strain BNI4, hits give low values",1.01
same,normalized growth,"S. cerevisiae deletion strains, locus YNL248C, strain rpa49, hits give low values",0.979
same,normalized growth,"S. cerevisiae deletion strains, locus YNL250W, strain rad50, hits give low values",0.979
same,normalized growth,"S. cerevisiae deletion strains, locus YNL271C, strain bni1, hits give low values",0.976
same,normalized growth,"S. cerevisiae deletion strains, locus YNL298W, strain CLA4, hits give low values",0.928
same,normalized growth,"S. cerevisiae deletion strains, locus YNL307C, strain MCK1, hits give low values",0.983
same,normalized growth,"S. cerevisiae deletion strains, locus YNL322C, strain KRE1 (second series), hits give low values",0.97
same,normalized growth,"S. cerevisiae deletion strains, locus YNL322C, strain KRE1, hits give low values",0.985
same,normalized growth,"S. cerevisiae deletion strains, locus YNR049C, strain mso1, hits give low values",0.97
same,normalized growth,"S. cerevisiae deletion strains, locus YNR052C, strain pop2, hits give low values",0.999
same,normalized growth,"S. cerevisiae deletion strains, locus YOL006C, strain TOP1, hits give low values",1.04
same,normalized growth,"S. cerevisiae deletion strains, locus YOL012C, strain htz1",0.885
same,normalized growth,"S. cerevisiae deletion strains, locus YOL147C, strain pex11, hits give low values",0.975
same,normalized growth,"S. cerevisiae deletion strains, locus YOR001W, strain rrp6, hits give low values",0.962
same,normalized growth,"S. cerevisiae deletion strains, locus YOR061W, strain CKA2, hits give low values",0.97
same,normalized growth,"S. cerevisiae deletion strains, locus YOR069W, strain VPS5, hits give low values",0.986
same,normalized growth,"S. cerevisiae deletion strains, locus YOR070C, strain gyp1, hits give low values",0.979
same,normalized growth,"S. cerevisiae deletion strains, locus YOR080W, strain dia2, hits give low values",0.962
same,normalized growth,"S. cerevisiae deletion strains, locus YOR083W, strain WHI5, hits give low values",0.989
same,normalized growth,"S. cerevisiae deletion strains, locus YOR106W, strain vam3, hits give low values",0.957
same,normalized growth,"S. cerevisiae deletion strains, locus YOR136W, strain idh2, hits give low values",0.969
same,normalized growth,"S. cerevisiae deletion strains, locus YOR144C, strain elg1, hits give low values",0.973
same,normalized growth,"S. cerevisiae deletion strains, locus YOR184W, strain ser1, hits give low values",0.973
same,normalized growth,"S. cerevisiae deletion strains, locus YOR231W, strain MKK1, hits give low values",0.892
same,normalized growth,"S. cerevisiae deletion strains, locus YOR265W, strain rbl2, hits give low values",0.973
same,normalized growth,"S. cerevisiae deletion strains, locus YOR270C, strain vph1, hits give low values",1.02
same,normalized growth,"S. cerevisiae deletion strains, locus YOR290C, strain snf2, hits give low values",0.91
same,normalized growth,"S. cerevisiae deletion strains, locus YOR316C, strain cot1, hits give low values",0.986
same,normalized growth,"S. cerevisiae deletion strains, locus YPL051W, strain arl3, hits give low values",0.981
same,normalized growth,"S. cerevisiae deletion strains, locus YPL055C, strain LGE1, hits give low values",1
same,normalized growth,"S. cerevisiae deletion strains, locus YPL078C, strain atp4, hits give low values",0.99
same,normalized growth,"S. cerevisiae deletion strains, locus YPL106C, strain sse1, hits give low values",0.965
same,normalized growth,"S. cerevisiae deletion strains, locus YPL240C, strain hsp82, hits give low values",0.97
same,normalized growth,"S. cerevisiae deletion strains, locus YPL241C, strain CIN2, hits give low values",0.98
same,normalized growth,"S. cerevisiae deletion strains, locus YPL256C, strain CLN2, hits give low values",0.94
same,normalized growth,"S. cerevisiae deletion strains, locus YPR119W, strain clb2, hits give low values",0.977
same,normalized growth,"S. cerevisiae deletion strains, locus YPR141C, strain kar3, hits give low values",0.985
same,normalized growth,"S. cerevisiae deletion strains, locus YPR163C, strain tif3, hits give low values",0.989
same,normalized growth,"S. cerevisiae deletion strains, locus YPR167C, strain met16, hits give low values",0.988
same,normalized growth,"S. cerevisiae deletion strains, strain wtn01, hits give low values",1
same,normalized growth,"S. cerevisiae strains, strain wild type, hits give low values",0.978
